These results are taken from PubChem BioAssay (EPA / NIEHS).

By AC50 is commonly meant the concentration giving half of the maximal activity seen.

Results filed as inconclusive are left out. Activity calls are given as the source filed them. How the source made its calls: active means hit-call score of the fitted dose curve at least 0.9, where 1 is the maximum; inconclusive means response in the unintended direction; inactive means score below 0.9.

Assay [1] is described as follows: TOX21_p53_BLA_p2_viability: Viability Assessment in the Tox21 HCT-116 p53 Agonism Beta-lactamase Assay, Phase 2 (AID 2283591).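 Further: compound exposure lasted 16 h at 37 °C; actives lower the ATP signal meaning cytotoxicity.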 The method in brief:
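HCT116 p53-bla cells, 4000/well, dosed after 5 h plating (217-fold dilution of DMSO stocks) and incubated 16 h at 37C. Viability taken as cellular ATP by CellTiter-Glo luminescence after 30 min RT; signal loss marks cytotoxicity.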

Assay [2] concerns the target Cellular tumor antigen p53 (Homo sapiens) (UniProt P04637). Description: TOX21_p53_BLA_p2_ratio: Tox21 HCT-116 p53 Agonism Beta-lactamase Assay, Ratio, Phase 2 (AID 2283592). Summed up: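 Plated HCT116 p53-bla cells (4000/well) received compound after 5 h, then 16 h at 37C/5% CO2. CCF4-AM added, 2 h RT. Ratio of 460 to 530 nm emission taken as the p53 reporter signal.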

Assay [3] in a line: TOX21_p53_BLA_p3_viability: Viability Assessment in the Tox21 HCT-116 p53 Agonism Beta-lactamase Assay, Phase 3 (AID 2283593).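 Further: cells exposed to compound for 16 h before reading.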 Summed up:
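HCT116 cells, 4000/well, dosed 5 h after plating by pin transfer (217-fold dilution from DMSO stock) and incubated 16 h at 37C, 5% CO2. Viability read as ATP luminescence with CellTiter-Glo after 30 min at room temperature.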

Assay [4] in a line: TOX21_p53_BLA_p4_viability: Viability Assessment in the Tox21 HCT-116 p53 Agonism Beta-lactamase Assay, Phase 4 (AID 2283597).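 Further: hits lower the luminescence signal meaning cytotoxicity.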 Summed up:
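Readout: ATP luminescence (CellTiter-Glo), measured 30 min after reagent addition at RT. The reagent followed a 2 h CCF4-AM incubation, and the cells had been exposed to compound for 16 h at 37C.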

The target in assay [5] is Cellular tumor antigen p53 (Homo sapiens) (UniProt P04637). Description: TOX21_p53_BLA_p5_ratio: Tox21 HCT-116 p53 Agonism Beta-lactamase Assay, Ratio, Phase 5 (AID 2283599). Summed up: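 HCT-116 p53-bla cells (4000/well) plated 5 h, dosed with compound (217-fold DMSO dilution) for 16 h at 37 C; CCF4-AM substrate 2 h at room temperature. Activity is the 460/530 nm emission ratio (405 nm excitation), fitted in gain-of-signal direction versus DMSO.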
Cellular tumor antigen p53 (Homo sapiens), sequence (P04637 whole entry, looked up): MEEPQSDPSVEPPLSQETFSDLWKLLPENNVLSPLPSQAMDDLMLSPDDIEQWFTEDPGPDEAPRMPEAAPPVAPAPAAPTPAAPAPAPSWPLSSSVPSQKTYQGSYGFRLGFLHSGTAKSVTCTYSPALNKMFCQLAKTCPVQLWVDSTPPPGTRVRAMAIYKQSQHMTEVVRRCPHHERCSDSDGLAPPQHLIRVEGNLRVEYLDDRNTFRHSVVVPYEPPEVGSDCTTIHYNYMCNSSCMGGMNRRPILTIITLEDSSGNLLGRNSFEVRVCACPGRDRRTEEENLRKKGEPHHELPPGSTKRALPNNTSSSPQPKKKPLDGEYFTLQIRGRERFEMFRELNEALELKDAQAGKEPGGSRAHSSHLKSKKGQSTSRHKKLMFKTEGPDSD

Assay [6] shares this target. Description: TOX21_p53_BLA_p3_ratio: Tox21 HCT-116 p53 Agonism Beta-lactamase Assay, Ratio, Phase 3 (AID 2283596). The method in brief:
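Cells were seeded at 4000/well, rested 5 h at 37C, then dosed with DMSO compound solutions (217-fold dilution) for 16 h. CCF4-AM substrate was loaded for 2 h at room temperature, and the 460/530 nm emission ratio was fitted for gain of signal versus DMSO.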

The nature of assay [7]: TOX21_p53_BLA_p5_viability: Viability Assessment in the Tox21 HCT-116 p53 Agonism Beta-lactamase Assay, Phase 5 (AID 2283600). Summed up:
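Workflow: seed 4000 cells per well, wait 5 h, add compounds (DMSO, 217-fold dilution), incubate 16 h, load CCF4-AM 2 h, add CellTiter-Glo, read luminescence after 30 min.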

The target in assay [8] is Cellular tumor antigen p53 (Homo sapiens) (UniProt P04637). The experiment in a line: TOX21_p53_BLA_p4_ratio: Tox21 HCT-116 p53 Agonism Beta-lactamase Assay, Ratio, Phase 4 (AID 2283601). The method in brief:
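HCT-116 p53 beta-lactamase reporter cells (4000/well) preincubated 5 h, then compound (217-fold dilution of DMSO stock) for 16 h at 37C. CCF4-AM substrate added 2 h at room temperature; 460/530 nm emission ratio fitted upward versus DMSO.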

In a further assay the target is PGR (gene 5241) (UniProt P06401). Description: TOX21_PR_BLA_Followup_Antagonist_ratio: Tox21 HEK293 Progesterone Receptor (PR) Antagonism Beta-lactamase Follow-Up Assay, Ratio (AID 2283934).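 Further: PR-UAS-bla HEK293T cells stimulated with 1 nM R5020 agonist for 16 hr.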 The method in brief:
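Readout is the blue/green (ch2/ch1) substrate cleavage ratio after 2 hours at room temperature, following 16 hr co-treatment of PR-bla HEK293T cells with compound and 1nM promegestone. Multiplexed CellTiter-Glo viability flags cytotoxicity; DMSO baseline.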

PGR (gene 5241), sequence (P06401 whole entry, looked up): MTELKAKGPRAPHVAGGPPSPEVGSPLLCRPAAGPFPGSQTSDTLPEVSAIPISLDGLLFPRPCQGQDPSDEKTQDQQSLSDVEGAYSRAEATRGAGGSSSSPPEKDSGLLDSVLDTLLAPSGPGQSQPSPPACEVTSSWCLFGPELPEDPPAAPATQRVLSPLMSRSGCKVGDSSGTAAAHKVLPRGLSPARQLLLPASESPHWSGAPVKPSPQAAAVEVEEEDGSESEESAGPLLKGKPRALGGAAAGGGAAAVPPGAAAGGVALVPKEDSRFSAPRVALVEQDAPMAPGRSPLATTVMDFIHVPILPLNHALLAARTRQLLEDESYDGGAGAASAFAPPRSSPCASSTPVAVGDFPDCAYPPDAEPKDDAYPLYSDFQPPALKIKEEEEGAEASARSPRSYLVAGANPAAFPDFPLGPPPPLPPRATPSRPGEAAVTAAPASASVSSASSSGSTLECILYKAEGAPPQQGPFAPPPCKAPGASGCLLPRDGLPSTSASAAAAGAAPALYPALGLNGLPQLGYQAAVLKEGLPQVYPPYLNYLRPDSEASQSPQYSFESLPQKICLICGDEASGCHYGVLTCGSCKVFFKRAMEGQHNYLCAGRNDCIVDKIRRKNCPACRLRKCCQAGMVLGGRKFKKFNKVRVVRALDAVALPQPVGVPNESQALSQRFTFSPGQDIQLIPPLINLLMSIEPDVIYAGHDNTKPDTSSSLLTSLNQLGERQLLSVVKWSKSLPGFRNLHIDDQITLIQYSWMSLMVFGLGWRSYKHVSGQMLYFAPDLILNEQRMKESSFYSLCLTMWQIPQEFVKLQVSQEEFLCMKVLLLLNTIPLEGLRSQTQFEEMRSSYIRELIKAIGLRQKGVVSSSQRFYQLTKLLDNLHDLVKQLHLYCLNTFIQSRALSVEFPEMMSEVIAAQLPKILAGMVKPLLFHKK

Take `C[C@H]1C[C@H]2[C@@H]3CCC4=CC(=O)C=C[C@]4(C)[C@@]3(F)[C@@H](O)C[C@]2(C)[C@@]1(O)C(=O)CCl`: the result in assay [1], in [2], in [3] and in assay [4] was inactive.
On to `CCCCCC=CCC=CCCCCCCCC(=O)OCC`, for which the outcome in assay [1], in assay [2], in assay [3] and in assay [4] was inactive.
For the compound `O=C1CCC(=O)O1`, the compound was called inactive in assay [1], in assay [2], in assay [3], in assay [4] and in assay [5].
Take `CC(C)CN(C[C@@H](OP(=O)(O)O)[C@H](Cc1ccccc1)NC(=O)O[C@H]1CCOC1)S(=O)(=O)c1ccc(N)cc1`: the call in [1], in [2], in assay [3], in [4] and in assay [5] was inactive.
As to `C[C@]12CCC(=O)C[C@@H]1CC[C@@H]1[C@@H]2CC[C@]2(C)C=CC[C@@H]12`, the compound was called inactive in assay [1], in assay [2], in assay [3], in [6], in [7] and in assay [8].
For `CC(C)OCC1CO1` (stereo unspecified), the outcome in assay [1], in assay [2], in [3], in assay [4] and in assay [5] was inactive.
As to `SCCSCCS`, the compound was called inactive in assay [1], in assay [2], in assay [3], in [6], in assay [7] and in assay [8].
`CC(=O)N(O)CCCCCNC(=O)CCC(=O)N(O)CCCCCNC(=O)CCC(=O)N(O)CCCCCN`: the compound was classed as inactive in [1], in assay [2], in assay [3], in assay [6] and in [8].
With `CC(=O)OCC(=O)[C@@]1(O)CCC2C3CCC4=CC(=O)CC[C@]4(C)C3C(O)C[C@@]21C` (stereo partly specified), the result in [1], in assay [2], in [3], in assay [6], in [7] and in assay [8] was inactive. The outcome with PGR (gene 5241) was inactive.
Turning to `COc1ccc(C(=O)N2CCN(CC(=O)N3CCOCC3)CC2)cc1`, the result in assay [1], in assay [2], in [3], in [6], in [7] and in [8] was inactive.
As to `COc1cc(C)c(Cc2cnc(N)nc2N)cc1OC`, the compound was called inactive in [1], in assay [2], in assay [3], in assay [4] and in assay [5].
For `O=C1OC(=O)c2cc([N+](=O)[O-])ccc21`, the compound was classed as inactive in assay [1], in assay [2], in [3], in assay [4] and in [5].
Take `CCC1C(=O)OCC1Cc1cncn1C` (stereo unspecified): the compound was classed as inactive in assay [1], in assay [2], in assay [3], in [6], in [7] and in [8].
Regarding `C1CCN(CN2CCCCC2)CC1`, the result in assay [1], in assay [2], in assay [3], in assay [6] and in [8] was inactive.
As for `CC1(C)C2CC[C@]3(C)[C@H](C(=O)C=C4[C@@H]5C[C@@](C)(C(=O)O)CC[C@]5(C)CC[C@]43C)[C@@]2(C)CC[C@@H]1O[C@H]1O[C@H](C(=O)O)[C@@H](O)[C@H](O)[C@H]1O[C@@H]1O[C@H](C(=O)O)[C@@H](O)[C@H](O)[C@H]1O` (stereo partly specified), the result in [1], in assay [2], in [3] and in assay [4] was inactive.
Regarding `C[N+](C)(CCCCCC[N+](C)(C)C1c2ccccc2-c2ccccc21)C1c2ccccc2-c2ccccc21`, the call in assay [1], in assay [2], in [3] and in assay [4] was inactive.
Regarding `COc1cc(C(=O)OC(COCCC(C)C)CN2CCOCC2)cc(OC)c1OC` (stereo unspecified), the compound was called inactive in assay [1], in assay [2], in assay [3] and in [4].
For `O=C(CCCN1CCN(c2ccccn2)CC1)c1ccc(F)cc1`, the outcome in assay [1], in [2], in assay [3], in assay [6], in assay [7] and in [8] was inactive.
Consider `N=C(N)c1ccc2cc(OC(=O)c3ccc(N=C(N)N)cc3)ccc2c1`, for which the call in [1], in assay [2], in assay [3], in [6] and in [7] was inactive.
In the case of `CC(=O)O[C@H]1C[C@@H]2CC[C@@H]3[C@H](CC[C@@]4(C)[C@H]3C[C@H]([N+]3(C)CCCCC3)[C@@H]4OC(C)=O)[C@@]2(C)C[C@@H]1N1CCCCC1`, the compound was classed as inactive in [1], in assay [2], in assay [3], in assay [6], in assay [7] and in assay [8].
Turning to `On1nnc2ccccc21`, the outcome in assay [1], in assay [2], in assay [3], in assay [4], in [5] and in assay [7] was inactive. The result in [8] was inactive.
Turning to `O=C(O)Cc1cccc(-c2cc(CCCCCCc3ccc(O[C@H]4O[C@H](CO)[C@@H](O)[C@H](O)[C@@H]4O)c(-c4cccc(CC(=O)O)c4)c3)ccc2O[C@H]2O[C@H](CO)[C@@H](O)[C@H](O)[C@@H]2O)c1`, the compound was called inactive in [1], in assay [2], in assay [3], in assay [4], in assay [5] and in assay [7].
`CCOC(=O)[C@H](CCc1ccccc1)N[C@@H](C)C(=O)N1CCC[C@H]1C(=O)O`: the result in assay [1], in assay [2], in assay [3], in assay [4], in [5] and in assay [7] was inactive.
For the compound `CCOc1ccc(N=Nc2ccc(N)cc2N)cc1`, the compound was called inactive in assay [1], in assay [2], in assay [3], in [4], in [5] and in assay [7]. Also, in assay [8], the result was inactive.
For the compound `NC(=S)NS(=O)(=O)c1ccc(N)cc1`, the call in [1], in [2], in [3], in assay [4], in assay [5] and in assay [7] was inactive.
With `NCCCC[C@H](NC(=O)[C@@H]1CCCN1C(=O)[C@@H]1CSSC[C@H](N)C(=O)N[C@@H](Cc2ccccc2)C(=O)N[C@@H](Cc2ccccc2)C(=O)N[C@@H](CCC(N)=O)C(=O)N[C@@H](CC(N)=O)C(=O)N1)C(=O)NCC(N)=O`, the result in assay [1], in assay [2], in assay [3], in [4], in assay [5] and in [7] was inactive. Moreover, the result in assay [8] was inactive.
Turning to `CC(=O)NO`, the call in [1], in [2], in [3], in assay [4], in [5] and in assay [7] was inactive. For the same compound, the outcome in [8] was inactive.
In the case of `OCC1O[C@@H](O[C@@H]2C(CO)OC(O)C(O)C2O)C(O)C(O)C1O` (stereo partly specified), the compound was called inactive in [1], in assay [2], in assay [3], in [4], in [5] and in assay [7].
`C=CCOc1c(Br)cc(C(C)(C)c2cc(Br)c(OCC=C)c(Br)c2)cc1Br`: the call in assay [1], in assay [2], in [3], in assay [4], in assay [5] and in [7] was inactive.
For the compound `CC(C(=O)O)c1ccc(C(=O)c2ccccc2)s1` (stereo unspecified), the call in assay [1], in assay [2], in assay [3], in assay [4], in assay [5] and in assay [7] was inactive. For the same compound, the outcome in [8] was inactive.
Regarding `CC1=C(O)C(=O)OC1C` (stereo unspecified), the result in assay [1], in [2], in assay [3], in assay [4], in [5] and in [7] was inactive.
Regarding `CC(C)N1CCN(c2ccc(OC[C@H]3CO[C@](Cn4cncn4)(c4ccc(Cl)cc4Cl)O3)cc2)CC1`, the result in assay [1], in assay [2], in assay [3], in assay [5], in [7] and in assay [8] was inactive. For the same compound, in assay [4], the AC50 was 10.3 µM (active).
